High-throughput results (PubChem BioAssay)
BoNT A protease: blocks Botulinum neurotoxin A light chain protease; multiplex microsphere protease substrate cleavage, flow cytometry; inhibition, % at 10 µM; actives 0.17% (n = 360,000)
SARS 3CLpro inh: SARS-CoV 3CLpro protease inhibition; P0C6X7; recombinant SARS-CoV 3CLpro, quenched FRET peptide cleavage; inhibition, % at 6 µM; actives 0.14% (n = 290,000); AID 1706; in the data active = inhibition above about 12%
BoNT F protease: BoNT F light chain protease inhibition; inhibition, % at 10 µM; AID 588497; Multiplex microsphere protease cleavage assay, flow cytometry; actives 0.22% (n = 360,000); in the data active = inhibition above about 35%, passing the limit was not always enough; inconclusive = no clear call, values can overlap the other calls
CCHFV vOTU inh: blocks the CCHF virus ovarian tumor domain protease | CCHFV vOTU protease, Pep-AMC fluorescence | inhibition, % at 11.5 µM | actives 0.55% (n = 370,000) | AID 651958; in the data active = inhibition above about 30%
Autofluor counter: compound fluorescence in toxin protease inhibitor counterscreen; compound autofluorescence counterscreen, microsphere flow cytometry; hits give high values; fluorescence intensity (test concentration not listed); actives 3.1% (n = 360,000); in the data active = fluorescence intensity above about 16000; inconclusive = no clear call, values can overlap the other calls
Anthrax LF inh2: anthrax lethal factor protease inhibition; P15917; multiplex microsphere protease cleavage assay, LF; inhibition, % at 10 µM; actives 0.12% (n = 360,000)
Large screens that a line does not name were inactive. Shown are actives, neighbours in structure and some others; about 3.9% of the full set was active somewhere. Rule as the data show it, unless noted: active = inhibition above about 30%; inconclusive = no clear call, values can overlap the other calls; inactive = below that.

COC(=O)c1c(NC(=O)C2CC=CCC2C(=O)O)sc(C)c1C (centres undefined)	BoNT A protease inconclusive, Autofluor counter 22701
Nc1n[nH]c(C2CCCCC2)n1	none
Cc1ccc(S(=O)(=O)Nc2cc(-c3nn(C)c(=O)c4ccccc34)ccc2N2CCOCC2)cc1	BoNT A protease inconclusive, Autofluor counter 22492
O=c1cc(O)c2c(=O)n(C3CCCCC3)c3ccccc3c2o1	Autofluor counter 22987
CCn1nc(NC(=O)c2ccncc2)c2cc3cc(C)ccc3nc21	BoNT F protease inconclusive
Cc1nn(C)c(Cl)c1NC(=O)OCc1ccc(Cl)cc1Cl	BoNT A protease inconclusive, Autofluor counter 23382
O=C(c1csc2ccccc12)N1CCN(c2ccccn2)CC1	none
CCN1CCN(C(=O)c2ccc3c(=O)n(C4CCCC4)c(=S)[nH]c3c2)CC1	none
Cc1oc(-c2ccc(Cl)cc2)cc1-c1nn2c(-c3ccoc3C)nnc2s1	Autofluor counter 23295
COCC(=O)N[C@H]1C[C@@H]2O[C@@H](CO)CC[C@@H]2O[C@@H]1CCc1ccc(-c2ccccc2)cc1	none (no result: BoNT A protease, SARS 3CLpro inh, BoNT F protease, Autofluor counter, Anthrax LF inh2)
O=C(Cc1ccc(F)cc1)Nc1nccs1	BoNT F protease 41.9
CCOC(=O)c1ccc(NC(=O)N2CCCCC2)cc1	none (no result: CCHFV vOTU inh)
O=C(NNC1=NCCC1)c1cccc(Br)c1	none
CCOC(=O)c1nc(C)n(-c2cc(Cl)ccc2Cl)n1	Autofluor counter 19905
O=C(NCCCc1ccccc1)C1CC(=O)N(c2ccc3c(c2)OCCO3)C1 (centres undefined)	BoNT A protease inconclusive, Autofluor counter 20162
CCCn1c(=O)c(F)cn(Cc2ccc(OC)c([N+](=O)[O-])c2)c1=O	Autofluor counter 21734
COc1ccc2nc(NC(=O)CCN3C(=O)c4ccccc4C3=O)sc2c1	BoNT A protease inconclusive, Autofluor counter 16754
Cc1ccc(-n2c(N)c(C(=O)NCc3ccco3)sc2=S)cc1	none
Cc1ccc(OCc2nc(-c3ccc(Cl)cc3)n[nH]2)cc1	Autofluor counter 19787
Cc1cc(C)n(-c2nnc(C)n2/N=C/c2ccccc2F)n1	Autofluor counter 22946
Cc1cccc(S(=O)(=O)N2CCC[C@H]2C(=O)N2CCC[C@@H]2C(=O)NCc2ccccc2)c1	none (no result: BoNT A protease, SARS 3CLpro inh, BoNT F protease, Autofluor counter, Anthrax LF inh2)
O=C(NCCOc1cccc(Cl)c1Cl)c1cc(-n2cnnc2)ccc1Cl	none (no result: CCHFV vOTU inh)
O=S(=O)(CC(CN1CCCC1)N1CCCC1)c1ccc2ccccc2c1 (centres undefined)	Autofluor counter 26003
C[C@H](CO)N1C[C@H](C)[C@@H](CN(C)C(=O)Nc2ccc(C(C)(C)C)cc2)OCc2cn(nn2)CCCC1=O	none (no result: BoNT A protease, SARS 3CLpro inh, BoNT F protease, Autofluor counter, Anthrax LF inh2)
N[C@H]1CC[C@@H]2SC[C@@H](C(=O)O)N2C1=O	none (no result: BoNT A protease, SARS 3CLpro inh, BoNT F protease, Autofluor counter, Anthrax LF inh2)
O=C(NC1CCCCN(Cc2cccc(C(F)(F)F)c2)C1=O)C1C2CC3CC(C2)CC1C3 (centres undefined)	none (no result: BoNT A protease, SARS 3CLpro inh, BoNT F protease, Autofluor counter, Anthrax LF inh2)
Cc1ccc2[nH]c(=O)c(CN(CC3CCCO3)S(=O)(=O)c3c(C)ccc4nsnc34)cc2c1 (centres undefined)	BoNT A protease inconclusive, Autofluor counter 19816
COc1ccc(S(=O)(=O)N2CCC(NC(=O)Nc3ccc(C)cc3)CC2)cc1	BoNT A protease inconclusive, Autofluor counter 20464
O=C(NC1(C(F)(F)F)Oc2ccccc2O1)N1CCC2(CC1)OCCO2	Autofluor counter 21302
N#CC1=C(N)Oc2n[nH]c(-c3ccccc3)c2C1c1cccc(OC(=O)N2CCOCC2)c1 (centres undefined)	Autofluor counter 16755
O=C(CSc1nnc(-c2ccncc2)n1-c1ccccc1)Nc1cccc2ccccc12	none (no result: BoNT A protease, SARS 3CLpro inh, BoNT F protease, Autofluor counter, Anthrax LF inh2)
CCn1c2ccccc2c2cc(C=Nn3c(-c4ccccn4)n[nH]c3=S)ccc21	none (no result: BoNT A protease, SARS 3CLpro inh, BoNT F protease, Autofluor counter, Anthrax LF inh2)
CCCNC(=O)c1ccccc1NC(=O)COc1ccc(OC)cc1	Autofluor counter 19742
COc1ccccc1NC(=O)N1CCCC(C(=O)Nc2cccc(C)c2C)C1 (centres undefined)	none
Cc1cccc(Nc2ncccc2C(=O)NCc2cccs2)c1C	none
COc1ccc(/C=N/Nc2nnc(-c3ncc[nH]3)c3ccccc23)cc1	Autofluor counter 21400 (no result: CCHFV vOTU inh)
CCOC(=O)c1cc(NC(=O)C2CCCO2)cc(C(=O)OCC)c1 (centres undefined)	Autofluor counter 16398
CC(C)CNC(=O)OCc1cn(Cc2cccc(F)c2F)nn1	none (no result: BoNT A protease, SARS 3CLpro inh, BoNT F protease, Autofluor counter, Anthrax LF inh2)
CCOc1ccc(C2C3=C(CCCC3=O)Nc3nc(C(F)(F)F)nn32)cc1OC (centres undefined)	none
Cc1ccc(NC(=O)OC2CCC23CCCCC3)cc1 (centres undefined)	none (no result: BoNT A protease, SARS 3CLpro inh, BoNT F protease, Autofluor counter, Anthrax LF inh2)
Cc1nnsc1NC(=O)OCc1ccc(Cl)cc1Cl	none
Cc1ccc(-c2[nH]nc3c2C(c2ccccc2OC(=O)N2CCOCC2)C(C#N)=C(N)O3)cc1 (centres undefined)	none (no result: BoNT A protease, BoNT F protease, Autofluor counter, Anthrax LF inh2)
COc1cnn(C(C)(C)C)c(=O)c1Cl	BoNT A protease inconclusive, Autofluor counter 19156
COc1cc2c(cc1OC)CSC1C(=O)N(C)C(SC2)C(=O)N1C	none (no result: BoNT A protease, SARS 3CLpro inh, BoNT F protease, Autofluor counter, Anthrax LF inh2)
O=C(Nc1ccc(OCC(=O)N2CCOCC2)cc1)c1ccccc1Cl	none
CCOC(=O)c1[nH]c2ccccc2c1NC(=O)c1ccc(S(=O)(=O)N(C)C)cc1	none
CC(=O)NC(Cc1ccccc1)C(=O)NC1CCN(C(=O)c2cnccn2)CC1 (centres undefined)	BoNT A protease inconclusive, Autofluor counter 16732
CCCN1CNC(=S)N(c2cccc(C)c2C)C1	BoNT A protease inconclusive
CCC(=O)N1CCN(c2ccc(NC(=O)c3cccs3)cc2)CC1	Autofluor counter 17020
C/C(=N\OC(=O)c1ccc(F)cc1)c1nccs1	Autofluor counter 23617
CN(C)c1ccc(NC(=O)CN2C(=O)c3ccccc3C2=O)cc1	BoNT F protease 39.1
COc1cccc(CNc2cccc3cccnc23)c1O	Autofluor counter 16704
C=CCSc1n[nH]c(-c2ccc(OCCCC)cc2)n1	Autofluor counter 16907
CCCn1nc(NC(=O)c2ccncc2)c2cc3ccccc3nc21	none
CCn1c(=O)c2ccccc2n2c(SCC(=O)N3CCCc4ccccc43)nnc12	Autofluor counter 24095
COc1ccc(NC(=O)N2CCC(N(C)CCC(C)C)CC2)cc1OC	none (no result: BoNT A protease, SARS 3CLpro inh, BoNT F protease, Autofluor counter, Anthrax LF inh2)
C=CCN1[C@H](C#N)[C@@H](c2ccccc2)[C@H]1CO	none (no result: BoNT A protease, SARS 3CLpro inh, BoNT F protease, Autofluor counter, Anthrax LF inh2)
CCOC(=O)C1NC(=O)CC1c1ccccc1 (centres undefined)	none
CC(=O)Nc1nnc(SCc2cc(=O)c(OC(=O)c3ccccc3)co2)s1	none
CCN(CC)S(=O)(=O)c1ccc(NC(=O)COC(=O)CN2C(=O)c3ccccc3C2=O)cc1	Autofluor counter 22134
CCOc1ccc(C(=O)Nc2nnc(C)s2)cc1OCC	BoNT A protease inconclusive, Autofluor counter 20767
Cc1nn(-c2ccccc2)c2sc(C(=O)NC3CCCCCCC3)cc12	none (no result: BoNT A protease, SARS 3CLpro inh, BoNT F protease, Autofluor counter, Anthrax LF inh2)
O=C(CN1C(=O)CC(c2ccco2)Sc2ccccc21)NCC1CCCO1 (centres undefined)	BoNT A protease inconclusive, Autofluor counter 23515
CCn1c(COc2ccc(Cl)cc2)nnc1SCC(=O)Nc1ccc(Oc2ccccc2)cc1	none (no result: BoNT A protease, SARS 3CLpro inh, BoNT F protease, Autofluor counter, Anthrax LF inh2)
O=C(Cn1nnc(-c2ccccc2F)n1)Nc1ccc(Cl)cc1	none (no result: BoNT A protease, SARS 3CLpro inh, BoNT F protease, Autofluor counter, Anthrax LF inh2)
